Experimental data published in PubChem BioAssay.
The source made the active and inactive calls.

How the values were obtained:
[1] = binders of probe aFSTL3 on microarray, primary screen, stem cell growth factor project, biochemical, small-molecule microarray, fluorescence 635/667 (AID 1064); conditions: higher = more signal;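 also: measures binding of the biotinylated anti-FSTL3 antibody to printed compounds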
[2] = binders from COS7 lysate, DM2A8 probe, primary screen, torsin A project, cell lysate, small-molecule microarray, fluorescence 635/667 (AID 1065); conditions: higher = more signal, COS7 lysate expressing mutant human TOR1A
[3] = binders of probe aFGF2 on microarray, primary screen, stem cell growth factor project, biochemical, small-molecule microarray, fluorescence 635/667 (AID 1067); conditions: higher = more signal;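 also: measures binding of biotinylated aFGF2 protein to printed compounds on slides; z-score merges feature fluorescence and signal-to-noise across triplicate slides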
[4] = binders of probe aFGF10 on microarray, primary screen, stem cell growth factor project, biochemical, small-molecule microarray, fluorescence 635/667 (AID 1071); conditions: higher = more signal;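 also: score merges 667 nm spot intensity and signal to noise from triplicate slides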
[5] = target: Neurogenic locus notch homolog protein 2 (Homo sapiens) (UniProt Q04721); experiment: Notch2 binders on small-molecule microarrays, primary screen, biochemical, small-molecule microarray, 635 nm fluorescence, stem cell growth factors (AID 1073); conditions: Notch2 binding, higher = more signal
[6] = target: Pro-neuregulin-1, membrane-bound isoform (Homo sapiens) (UniProt Q02297); experiment: NRG1 binders on small-molecule microarrays, primary screen, psychiatric disease protein project, biochemical, small-molecule microarray, fluorescence 635/667 (AID 1075); conditions: NRG1 binding, 635 nm fluorescence, higher = more signal;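 also: score combines 667 nm spot fluorescence with signal to noise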
Chain of Pro-neuregulin-1, membrane-bound isoform (Homo sapiens) (Q02297 whole entry, looked up, the tested form may be a part, canonical isoform): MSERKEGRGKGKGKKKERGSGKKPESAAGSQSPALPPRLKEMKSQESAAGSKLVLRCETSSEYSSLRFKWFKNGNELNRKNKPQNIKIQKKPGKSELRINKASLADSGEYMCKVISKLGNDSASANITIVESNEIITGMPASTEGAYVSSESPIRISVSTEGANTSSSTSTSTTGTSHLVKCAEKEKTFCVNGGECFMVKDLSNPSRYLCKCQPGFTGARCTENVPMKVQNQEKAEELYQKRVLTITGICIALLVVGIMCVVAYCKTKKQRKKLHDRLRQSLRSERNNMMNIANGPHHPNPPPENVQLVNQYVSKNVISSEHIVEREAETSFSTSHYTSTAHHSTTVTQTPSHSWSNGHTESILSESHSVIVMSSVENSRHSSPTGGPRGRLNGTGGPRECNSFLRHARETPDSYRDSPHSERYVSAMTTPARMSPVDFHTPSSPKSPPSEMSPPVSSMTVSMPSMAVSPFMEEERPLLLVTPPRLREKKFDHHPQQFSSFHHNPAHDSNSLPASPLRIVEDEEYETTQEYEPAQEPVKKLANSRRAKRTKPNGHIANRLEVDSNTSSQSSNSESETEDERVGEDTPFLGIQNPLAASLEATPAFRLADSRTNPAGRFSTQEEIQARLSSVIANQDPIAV

[7] = tested on: Neuregulin-1 EGF-like domain; experiment: binders of neuregulin-1 EGF-like domain, primary screen, biochemical, small-molecule microarray, 635 nm fluorescence (AID 1081); conditions: small-molecule microarray binding, higher = more signal;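 also: binding of the protein to compounds printed on small-molecule microarray slides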
[8] = FRG1 promoter luciferase signal modulators, primary screen, FRG1 inhibition for FSHD, cell-based, C2C12 myotubes, firefly/Renilla luciferase, luminescence (AID 1084); conditions: higher = more signal, called active from +8 up or from −8 down
[9] = binders of probe aFST on microarray, primary screen, stem cell growth factor project, biochemical, small-molecule microarray, fluorescence 635/667 (AID 1086); conditions: higher = more signal;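 also: score merges 667 nm fluorescence with signal-to-noise of each printed compound spot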
[10] = binders of probe aHhip on microarray, primary screen, stem cell growth factor project, biochemical, small-molecule microarray, fluorescence 635/667 (AID 1087); conditions: higher = more signal;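 also: score merges spot fluorescence at 667nm with spot signal to noise ratio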
[11] = tested on: PRMT1 (protein arginine N-methyltransferase 1); experiment: PRMT1 binders on small-molecule microarrays, primary screen, biochemical, small-molecule microarray, 635 nm fluorescence (AID 1088); conditions: small-molecule microarray binding, higher = more signal;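 also: binding of Prmt1 protein to compounds spotted on small-molecule microarray slides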
[12] = yeast growth modulation, basal conditions, primary screen, YJM789 clinical isolate, OD600, 24 h (AID 1089);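 also: growth of clinical yeast isolate S. cerevisiae YJM 789 seeded 1000 cells per well; test concentration not given here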; conditions: S. cerevisiae YJM789 growth, higher = more signal, called active from +8 up or from −8 down
[13] = fission yeast growth modulation, primary screen, strain 972, OD600, 24 h, no modulator (AID 1090);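 also: basal condition with compound alone and no growth modifier present; test concentration not given here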; conditions: S. pombe 972 growth, higher = more signal, called active from +8 up or from −8 down
[14] = S. cerevisiae growth modulation with rapamycin, primary screen, strain BY4716, OD600, 96 h (AID 1091); conditions: higher = more signal, called active from +8 up or from −8 down; also: test concentration not given here
[15] = target: Torsin-1A-interacting protein 2 (Homo sapiens) (UniProt Q8NFQ8); experiment: LULL1 binders on small-molecule microarray, primary screen, cell lysate, human LULL1 lysate, 635/667 nm fluorescence (AID 1092); conditions: hLULL1 lysate binding, 635 nm fluorescence, higher = more signal;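 also: probe is lysate of COS7 cells overexpressing human LULL1; score merges per-feature 667 nm fluorescence with signal-to-noise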
Chain of Torsin-1A-interacting protein 2 (Homo sapiens) (Q8NFQ8 whole entry, looked up): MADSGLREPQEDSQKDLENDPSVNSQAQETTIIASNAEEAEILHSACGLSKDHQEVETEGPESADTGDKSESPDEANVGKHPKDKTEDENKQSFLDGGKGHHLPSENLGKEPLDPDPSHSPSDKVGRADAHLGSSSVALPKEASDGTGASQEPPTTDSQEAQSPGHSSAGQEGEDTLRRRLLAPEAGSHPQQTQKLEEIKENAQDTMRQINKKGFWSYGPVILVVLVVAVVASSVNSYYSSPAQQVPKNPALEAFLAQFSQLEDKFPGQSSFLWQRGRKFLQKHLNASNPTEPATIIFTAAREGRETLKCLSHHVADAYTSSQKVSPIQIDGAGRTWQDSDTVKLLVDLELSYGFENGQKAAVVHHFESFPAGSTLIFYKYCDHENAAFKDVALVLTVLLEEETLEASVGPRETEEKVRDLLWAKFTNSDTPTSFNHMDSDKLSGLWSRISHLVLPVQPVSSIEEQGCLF

[16] = E. coli growth modulation, two-sided OD650, primary screen, E. coli filamentation project, strain DRC41, 24 h (AID 1093); conditions: OD650, 24 h, higher = more signal, called active from +8 up or from −8 down;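 also: MC1000 strain lacking acrAB efflux and sulA so SOS filamentation is blocked; test concentration not given here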
[17] = small-molecule microarray binders of probe aLefty2, primary screen, biochemical, biotinylated probe, 635/667 nm fluorescence (AID 1094); conditions: higher = more signal;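 also: score merges spot fluorescence near 667 nm with spot signal-to-noise ratio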
[18] = tested on: Noggin (protein binding on small-molecule microarray); experiment: Noggin binders on small-molecule microarray, primary screen, biochemical, 635/667 nm fluorescence (AID 1095); conditions: 635 nm fluorescence, higher = more signal;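 also: score merges 667 nm feature fluorescence with signal to noise over triplicate slides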
[19] = target: Neurogenic locus notch homolog protein 3 (Homo sapiens) (UniProt Q9UM47); experiment: NOTCH3 binders on small-molecule microarray, primary screen, biochemical, 635/667 nm fluorescence (AID 1096); conditions: NOTCH3 binding, 635 nm fluorescence, higher = more signal
Chain of Neurogenic locus notch homolog protein 3 (Homo sapiens) (Q9UM47 whole entry, looked up): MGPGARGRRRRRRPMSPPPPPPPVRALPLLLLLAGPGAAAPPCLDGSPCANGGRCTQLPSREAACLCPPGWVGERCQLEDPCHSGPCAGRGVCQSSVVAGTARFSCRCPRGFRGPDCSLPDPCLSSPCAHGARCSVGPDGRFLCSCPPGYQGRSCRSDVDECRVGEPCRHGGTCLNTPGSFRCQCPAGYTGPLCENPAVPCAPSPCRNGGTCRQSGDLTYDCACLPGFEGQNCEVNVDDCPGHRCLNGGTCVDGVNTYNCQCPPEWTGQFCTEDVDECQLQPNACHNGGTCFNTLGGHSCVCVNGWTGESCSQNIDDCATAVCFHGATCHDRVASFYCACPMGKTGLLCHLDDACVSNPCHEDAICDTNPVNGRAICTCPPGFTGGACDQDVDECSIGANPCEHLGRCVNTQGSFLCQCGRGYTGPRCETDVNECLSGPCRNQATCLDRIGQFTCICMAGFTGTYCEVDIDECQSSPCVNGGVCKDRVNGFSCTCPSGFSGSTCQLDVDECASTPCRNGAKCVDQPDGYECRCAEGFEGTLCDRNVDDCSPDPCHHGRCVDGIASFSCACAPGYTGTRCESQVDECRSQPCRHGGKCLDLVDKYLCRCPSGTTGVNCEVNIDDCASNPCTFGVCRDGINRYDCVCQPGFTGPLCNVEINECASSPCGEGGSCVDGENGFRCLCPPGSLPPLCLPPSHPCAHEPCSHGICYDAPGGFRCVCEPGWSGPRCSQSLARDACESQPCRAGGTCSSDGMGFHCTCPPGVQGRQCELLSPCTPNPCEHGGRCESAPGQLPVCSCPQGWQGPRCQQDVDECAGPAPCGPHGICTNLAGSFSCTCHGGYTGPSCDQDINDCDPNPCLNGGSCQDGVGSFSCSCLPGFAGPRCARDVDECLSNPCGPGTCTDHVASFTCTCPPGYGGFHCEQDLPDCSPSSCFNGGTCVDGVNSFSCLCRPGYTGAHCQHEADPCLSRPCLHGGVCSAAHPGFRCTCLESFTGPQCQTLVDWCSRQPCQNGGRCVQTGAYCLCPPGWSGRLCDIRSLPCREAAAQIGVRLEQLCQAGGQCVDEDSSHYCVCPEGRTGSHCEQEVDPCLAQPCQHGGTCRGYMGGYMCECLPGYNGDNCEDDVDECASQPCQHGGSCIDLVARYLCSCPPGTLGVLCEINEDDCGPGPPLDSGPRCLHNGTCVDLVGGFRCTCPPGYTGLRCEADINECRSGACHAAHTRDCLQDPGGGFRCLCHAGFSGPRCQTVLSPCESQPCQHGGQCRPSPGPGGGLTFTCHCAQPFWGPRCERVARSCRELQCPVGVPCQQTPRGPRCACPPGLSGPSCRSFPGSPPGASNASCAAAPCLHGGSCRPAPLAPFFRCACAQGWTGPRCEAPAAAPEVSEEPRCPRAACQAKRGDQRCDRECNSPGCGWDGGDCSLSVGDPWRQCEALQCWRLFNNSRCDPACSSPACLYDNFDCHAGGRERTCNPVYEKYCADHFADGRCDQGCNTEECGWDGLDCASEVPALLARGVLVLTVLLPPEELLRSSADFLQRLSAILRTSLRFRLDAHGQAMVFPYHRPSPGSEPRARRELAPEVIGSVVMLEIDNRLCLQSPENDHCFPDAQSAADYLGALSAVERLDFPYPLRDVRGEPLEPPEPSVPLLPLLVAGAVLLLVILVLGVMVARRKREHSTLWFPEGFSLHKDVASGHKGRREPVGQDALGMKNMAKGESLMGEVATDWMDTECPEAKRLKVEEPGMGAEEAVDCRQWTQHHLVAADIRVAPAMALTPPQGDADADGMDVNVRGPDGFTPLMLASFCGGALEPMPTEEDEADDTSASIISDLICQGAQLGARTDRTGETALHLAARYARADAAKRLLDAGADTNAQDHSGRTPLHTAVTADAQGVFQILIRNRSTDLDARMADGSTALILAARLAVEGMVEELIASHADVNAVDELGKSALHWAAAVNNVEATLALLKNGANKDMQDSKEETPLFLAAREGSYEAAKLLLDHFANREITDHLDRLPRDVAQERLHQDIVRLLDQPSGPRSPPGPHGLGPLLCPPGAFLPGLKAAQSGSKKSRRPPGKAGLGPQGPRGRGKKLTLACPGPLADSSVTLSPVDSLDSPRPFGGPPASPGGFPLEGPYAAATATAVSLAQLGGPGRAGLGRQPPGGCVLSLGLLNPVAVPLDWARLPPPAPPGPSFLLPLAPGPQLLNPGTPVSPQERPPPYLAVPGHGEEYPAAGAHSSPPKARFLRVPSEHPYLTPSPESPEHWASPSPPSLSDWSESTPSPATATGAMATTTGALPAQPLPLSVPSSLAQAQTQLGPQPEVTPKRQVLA

[20] = small-molecule microarray binders of probe aEGFR, primary screen, biochemical, biotinylated probe, 635/667 nm fluorescence (AID 1097); conditions: higher = more signal;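 also: probe is a biotinylated anti-EGFR antibody binding compounds printed on slides; score combines fluorescence near 667 nm and signal to noise of each spot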

Structure (SMILES)	composite z-score [1]	composite z-score [2]	composite z-score [3]	composite z-score [4]	composite z-score [5]	composite z-score [6]	composite z-score [7]	z-score [8]	composite z-score [9]	composite z-score [10]	composite z-score [11]	z-score [12]	z-score [13]	z-score [14]	composite z-score [15]	z-score [16]	composite z-score [17]	composite z-score [18]	composite z-score [19]	composite z-score [20]
O=C1N(CCS(=O)(=O)c2ccccc2)Cc2ccccc2C[C@@]12COC(c1ccc(OCCCO)cc1)=N2	0.965	0.667	0.212	0.613	1.45	1.02	1.35	0.0674 (inactive)	1.58	-0.0459	1.54	0.978 (inactive)	0.381 (inactive)	3.45 (inactive)	3.04	0.937 (inactive)	0.686	0.982	1.04	0.285
CC(C)N1CC=CC23O[C@@H]4C=CCOC(=O)[C@@H]4[C@H]2C(=O)N(CCCCCCO)[C@@H]3C1=O (stereo not given in full)	-0.895	-0.775	-0.237	1.07	-0.697	-0.126	1.47	0.213 (inactive)	-0.588	-0.949	0.0483	-0.976 (inactive)	-0.174 (inactive)	-1.41 (inactive)	3.29	0.76 (inactive)	-0.315	-0.627	-0.478	-0.2
CN1C(=O)C2C=CC(C(O)c3cccc4ccccc34)N(NC(=O)OC(C)(C)C)C2C1=O (stereo not given)	1.07	1.79	0.194	0.586	1.37	2.11	1.15	0.93 (inactive)	1.4	-0.0296	1.25	-1.04 (inactive)	-0.397 (inactive)	-0.0612 (inactive)	2.63	-0.094 (inactive)	0.712	-0.773	1.02	0.37
COCCOC(=O)N1C(=O)[C@@]2(c3cc(C#CC4(O)CCCCCC4)ccc31)[C@H](C(=O)N1CCc3cc(OC)c(OC)cc3C1)[C@H]1C(=O)O[C@H](c3ccccc3)[C@H](c3ccccc3)N1[C@@H]2c1ccccc1OCCO	-0.0526	1.46	0.119	0.665	1.15	0.491	1.22	-0.165 (inactive)	1.08	0.623	1.54	2.29 (inactive)	1.05 (inactive)	3.98 (inactive)	1.39	1.36 (inactive)	0.226	1.29	1.06	0.295
O=C1NC(=O)C2C1C=CC(C(O)c1ccc(-c3ccccc3)s1)N2Nc1ccccn1 (stereo not given)	0.536	0.259	-0.0605	0.444	1.31	1.27	0.988	0.703 (inactive)	0.781	-0.191	0.189	-0.3 (inactive)	1.01 (inactive)	0.499 (inactive)	1.76	0.0076 (inactive)	0.129	-0.0414	0.418	-0.0085
Cc1ccc(S[C@]2(C(=O)NCc3ccccc3)CC(=O)N(C3Cc4ccccc4C3)[C@@H]2c2ccc(CO)cc2I)cc1	-0.0093	0.247	-0.123	-0.257	-0.312	1.64	-0.185	-1.73 (inactive)	-0.134	-0.246	1.19	-2.5 (inactive)	-1.73 (inactive)	0.199 (inactive)	2.11	3.17 (inactive)	-0.165	-0.508	-0.288	-0.135
O=C1N(Cc2ccccc2)c2ccccc2[C@H]2OC(c3ccc(OCCCO)cc3)=N[C@@]12CCS(=O)(=O)c1ccccc1	0.149	0.527	0.11	0.951	0.931	1.76	1.28	-1.25 (inactive)	0.574	0.167	1.54	1.19 (inactive)	0.485 (inactive)	8.14 (active)	3.36	-0.81 (inactive)	0.0137	1.75	1.08	-0.0531
COCCCNC(=O)[C@@H]1c2ccccc2C(=O)N(Cc2cc(F)cc(C(F)(F)F)c2)[C@H]1c1ccc(CO)cc1	0.211	-0.303	-0.233	-0.535	-0.984	-0.676	0.716	0.154 (inactive)	-0.395	-0.134	-0.444	-0.359 (inactive)	-0.555 (inactive)	-0.703 (inactive)	0.0519	0.526 (inactive)	-0.016	-0.902	-1.26	-0.207
COc1cccc(C)c1NC(=O)O[C@H]1[C@H](OC(=O)Nc2ccccc2)[C@H](OC(=O)Nc2ccccc2)[C@@H](OC)O[C@@H]1CO	-0.306	0.559	-0.0216	0.401	1.16	1.64	1.22	1.59 (inactive)	0.319	-0.0994	1.55	0.547 (inactive)	1.03 (inactive)	3.23 (inactive)	3.35	-0.721 (inactive)	0.0682	0.203	0.93	-0.125
C[N+](C)(C)CCCCCCNC(=O)[C@@H]1C[C@@H]2C(=O)NCC(=O)N2[C@@H]1c1ccc(O)cc1	-0.416	1.27	-0.116	0.391	-0.149	1.51	1.43	2.8 (inactive)	0.0022	-0.0088	1.53	0.302 (inactive)	0.274 (inactive)	-0.0145 (inactive)	2.39	-0.239 (inactive)	-0.0942	1.53	1.06	-0.141
